# This is part of a sample that, as a whole, favours compounds with a hit. Of some 79,000 tested, about 15% had one in any assay. A number with no mark means an inactive call. Active and inactive are the calls of the source. No stated cut-off is given here; in the data, active means growth inhibition above about 70%; inactive means the rest.
# Key:
# [1] = NCI Yeast Anticancer Drug Screen. Data for the wt1 strain (AID 149);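 further: 0% = growth of vehicle-treated wt1 cultures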; conditions: S. cerevisiae wt1 strain (SPY 50644) growth inhibition, active compounds read high
# Method in brief: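 Readout: yeast growth inhibition, normalised to vehicle controls, in the wt1 strain exposed to test compounds.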
# [2] = NCI Yeast Anticancer Drug Screen. Data for the rad50EPP+ strain (AID 151);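 further: 0% = growth of vehicle-treated control cultures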; conditions: S. cerevisiae rad50 mutant strain, active compounds read high
# Method in brief: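 Yeast strain carrying rad50 alteration (rad50EPP+) exposed to compounds; growth inhibition measured relative to vehicle-treated controls.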
# [3] = NCI Yeast Anticancer Drug Screen. Data for the mgt1 strain (AID 153); conditions: S. cerevisiae mgt1 mutant growth inhibition, active compounds read high
# Method in brief: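 Yeast mgt1 strain (DNA repair/cell-cycle alteration panel) exposed to compounds; growth inhibition measured relative to vehicle-treated controls.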
# [4] = NCI Yeast Anticancer Drug Screen. Data for the rad50 strain (AID 155);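 further: 0% = growth of vehicle-only cultures of the same strain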; conditions: S. cerevisiae rad50 strain growth inhibition, active compounds read high
# Method in brief: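 Compounds were tested on a yeast strain with an engineered DNA damage repair alteration; the reported value is growth inhibition normalised to vehicle treatment.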
# [5] = NCI Yeast Anticancer Drug Screen. Data for the mec2-1 strain (AID 157); conditions: S. cerevisiae mec2-1 strain, active compounds read high
# Method in brief: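 mec2-1 yeast strain, carrying an alteration in DNA damage repair or cell cycle control, was exposed to compounds; growth inhibition was measured relative to vehicle-treated controls.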
# [6] = NCI Yeast Anticancer Drug Screen. Data for the rad14 strain (AID 159);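 further: 0% = growth of vehicle-treated control cultures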; conditions: S. cerevisiae rad14 strain growth inhibition, active compounds read high
# Method in brief: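 Compound-treated yeast with a defined DNA-repair lesion; growth inhibition normalised to vehicle-treated cultures.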
# [7] = NCI Yeast Anticancer Drug Screen. Data for the sgs1 mgt1 strain (AID 161);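 further: 0% = growth of cultures given vehicle only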; conditions: S. cerevisiae sgs1 mgt1 strain, active compounds read high
# Method in brief: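 Percent growth inhibition was derived by comparing compound-exposed mutant yeast with vehicle-exposed cultures. The strain carries alterations in DNA damage repair.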
# [8] = NCI Yeast Anticancer Drug Screen. Data for the cln2 rad14 strain (AID 165);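 further: 0% = growth equal to vehicle treated cultures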; conditions: S. cerevisiae cln2 rad14 strain, active compounds read high
# Method in brief: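 Yeast carrying cln2 and rad14 alterations (cell cycle control and DNA damage repair) were exposed to compounds. Growth inhibition was measured against vehicle-treated controls.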
# [9] = NCI Yeast Anticancer Drug Screen. Data for the bub3 strain (AID 167); conditions: S. cerevisiae bub3 mutant strain, active compounds read high
# Method in brief: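 Growth of a checkpoint-deficient yeast mutant is measured after compound exposure. Values represent inhibition relative to vehicle.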
# [10] = NCI Yeast Anticancer Drug Screen. Data for the wt2 strain (AID 169);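 further: 0% = growth of vehicle-treated yeast cultures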; conditions: S. cerevisiae wt2 strain growth inhibition, active compounds read high
# Method in brief: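 Yeast cells were exposed to test compounds, and growth inhibition was measured relative to vehicle-treated controls.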
# [11] = NCI Yeast Anticancer Drug Screen. Data for the mlh1 strain (AID 171);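 further: 0% = growth of vehicle-treated control cultures of the same strain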; conditions: S. cerevisiae mlh1 strain growth inhibition, active compounds read high
# Method in brief: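 Yeast carrying a defined genetic alteration in DNA damage repair or cell cycle control were exposed to test compounds. Growth inhibition was measured relative to vehicle-treated controls.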
# [12] = NCI Yeast Anticancer Drug Screen. Data for the sgs1 strain (AID 173);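 further: 0% = growth of vehicle-only control cultures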; conditions: S. cerevisiae sgs1 mutant, active compounds read high
# Method in brief: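 Yeast mutant strains carrying defined defects in DNA damage repair or cell cycle control were exposed to test compounds. Growth inhibition was scored against vehicle-treated controls.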
# [13] = NCI Yeast Anticancer Drug Screen. Data for the mlh1 rad18 strain (AID 175); conditions: S. cerevisiae mlh1 rad18 strain growth inhibition, active compounds read high
# Method in brief: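 Growth inhibition of the yeast strain was measured after compound exposure and expressed relative to vehicle-treated controls. The strain carries defined defects in DNA damage repair.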
# [14] = NCI Yeast Anticancer Drug Screen. Data for the rad18 strain (AID 177); conditions: S. cerevisiae rad18 mutant growth inhibition, active compounds read high
# Method in brief: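 Yeast carrying a defined DNA damage repair alteration were exposed to compounds. Growth inhibition was expressed relative to vehicle-treated controls.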
# [15] = at 5.0 µM (retest, dose inferred, filed as 0.5)
# [16] = at 50.0 µM (retest, dose inferred, filed as 5.0)
structure (smiles),measurement,setting,value
O=C(CSS(=O)(=O)O)c1ccccc1,growth inhibition,[1]; at 1.2 µM,0%
same,growth inhibition,[1]; at 3.7 µM,5%
same,growth inhibition,[1]; at 11.0 µM,2%
same,growth inhibition,[1]; at 33.0 µM,5%
same,growth inhibition,[1]; at 100.0 µM,12%
same,growth inhibition,[2]; at 1.2 µM,-4%
same,growth inhibition,[2]; at 3.7 µM,-9%
same,growth inhibition,[2]; at 11.0 µM,11%
same,growth inhibition,[2]; at 33.0 µM,67%
same,growth inhibition,[2]; at 100.0 µM,91% (active)
same,growth inhibition,[3]; at 1.2 µM,-1%
same,growth inhibition,[3]; at 3.7 µM,-3%
same,growth inhibition,[3]; at 11.0 µM,-1%
same,growth inhibition,[3]; at 33.0 µM,2%
same,growth inhibition,[3]; at 100.0 µM,7%
same,growth inhibition,[4]; at 1.2 µM,-1%
same,growth inhibition,[4]; at 3.7 µM,-1%
same,growth inhibition,[4]; [15],6%
same,growth inhibition,[4]; at 11.0 µM,2%
same,growth inhibition,[4]; at 33.0 µM,2%
same,growth inhibition,[4]; [16],54%
same,growth inhibition,[4]; at 50.0 µM,10.8%
same,growth inhibition,[4]; at 100.0 µM,16%
same,growth inhibition,[5]; at 1.2 µM,-4%
same,growth inhibition,[5]; at 3.7 µM,-5%
same,growth inhibition,[5]; [15],-15%
same,growth inhibition,[5]; at 11.0 µM,0%
same,growth inhibition,[5]; at 33.0 µM,9%
same,growth inhibition,[5]; [16],-6%
same,growth inhibition,[5]; at 50.0 µM,19.9%
same,growth inhibition,[5]; at 100.0 µM,24%
same,growth inhibition,[6]; at 1.2 µM,2%
same,growth inhibition,[6]; at 3.7 µM,3%
same,growth inhibition,[6]; at 11.0 µM,5%
same,growth inhibition,[6]; at 33.0 µM,9%
same,growth inhibition,[6]; at 100.0 µM,19%
same,growth inhibition,[7]; [15],-9%
same,growth inhibition,[7]; [16],69%
same,growth inhibition,[7]; at 50.0 µM,35.3%
same,growth inhibition,[8]; [15],6%
same,growth inhibition,[8]; [16],15%
same,growth inhibition,[8]; at 50.0 µM,18.2%
same,growth inhibition,[9]; at 1.2 µM,0%
same,growth inhibition,[9]; at 3.7 µM,-5%
same,growth inhibition,[9]; [15],-17%
same,growth inhibition,[9]; at 11.0 µM,-1%
same,growth inhibition,[9]; at 33.0 µM,18%
same,growth inhibition,[9]; [16],76% (active)
same,growth inhibition,[9]; at 50.0 µM,34.5%
same,growth inhibition,[9]; at 100.0 µM,47%
same,growth inhibition,[10]; at 1.2 µM,-2%
same,growth inhibition,[10]; at 3.7 µM,-1%
same,growth inhibition,[10]; at 11.0 µM,1%
same,growth inhibition,[10]; at 33.0 µM,6%
same,growth inhibition,[10]; at 100.0 µM,15%
same,growth inhibition,[11]; at 1.2 µM,-4%
same,growth inhibition,[11]; at 3.7 µM,1%
same,growth inhibition,[11]; at 11.0 µM,3%
same,growth inhibition,[11]; at 33.0 µM,12%
same,growth inhibition,[11]; at 100.0 µM,24%
same,growth inhibition,[12]; at 1.2 µM,0%
same,growth inhibition,[12]; at 3.7 µM,2%
same,growth inhibition,[12]; at 11.0 µM,13%
same,growth inhibition,[12]; at 33.0 µM,29%
same,growth inhibition,[12]; at 100.0 µM,51%
same,growth inhibition,[13]; [15],31%
same,growth inhibition,[13]; [16],89% (active)
same,growth inhibition,[13]; at 50.0 µM,35%
same,growth inhibition,[14]; at 1.2 µM,5%
same,growth inhibition,[14]; at 3.7 µM,20%
same,growth inhibition,[14]; at 11.0 µM,62%
same,growth inhibition,[14]; at 33.0 µM,84% (active)
same,growth inhibition,[14]; at 100.0 µM,89% (active)
N#C/C(=C1C=C/C(=N\O)C(Cl)=C\1)c1ccccc1,growth inhibition,[1]; at 1.2 µM,-2%
same,growth inhibition,[1]; at 3.7 µM,-5%
same,growth inhibition,[1]; at 11.0 µM,2%
same,growth inhibition,[1]; at 33.0 µM,0%
same,growth inhibition,[1]; at 100.0 µM,3%
same,growth inhibition,[2]; at 1.2 µM,2%
same,growth inhibition,[2]; at 3.7 µM,16%
same,growth inhibition,[2]; at 11.0 µM,26%
same,growth inhibition,[2]; at 33.0 µM,21%
same,growth inhibition,[2]; at 100.0 µM,24%
same,growth inhibition,[3]; at 1.2 µM,-3%
same,growth inhibition,[3]; at 3.7 µM,1%
same,growth inhibition,[3]; at 11.0 µM,3%
same,growth inhibition,[3]; at 33.0 µM,5%
same,growth inhibition,[3]; at 100.0 µM,10%
same,growth inhibition,[4]; at 1.2 µM,0%
same,growth inhibition,[4]; at 3.7 µM,3%
same,growth inhibition,[4]; [15],24%
same,growth inhibition,[4]; at 11.0 µM,8%
same,growth inhibition,[4]; at 33.0 µM,13%
same,growth inhibition,[4]; [16],76% (active)
same,growth inhibition,[4]; at 50.0 µM,55.8%
same,growth inhibition,[4]; at 100.0 µM,14%
same,growth inhibition,[5]; at 1.2 µM,-1%
same,growth inhibition,[5]; at 3.7 µM,0%
same,growth inhibition,[5]; [15],-11%
same,growth inhibition,[5]; at 11.0 µM,2%
same,growth inhibition,[5]; at 33.0 µM,5%
same,growth inhibition,[5]; [16],36%
same,growth inhibition,[5]; at 50.0 µM,43%
same,growth inhibition,[5]; at 100.0 µM,14%
same,growth inhibition,[6]; at 1.2 µM,2%
same,growth inhibition,[6]; at 3.7 µM,8%
same,growth inhibition,[6]; at 11.0 µM,15%
same,growth inhibition,[6]; at 33.0 µM,17%
same,growth inhibition,[6]; at 100.0 µM,26%
same,growth inhibition,[7]; [15],52%
same,growth inhibition,[7]; [16],85% (active)
same,growth inhibition,[7]; at 50.0 µM,40.1%
same,growth inhibition,[8]; [15],12%
same,growth inhibition,[8]; [16],46%
same,growth inhibition,[8]; at 50.0 µM,-43.9%
same,growth inhibition,[9]; at 1.2 µM,-1%
same,growth inhibition,[9]; at 3.7 µM,2%
same,growth inhibition,[9]; [15],37%
same,growth inhibition,[9]; at 11.0 µM,4%
same,growth inhibition,[9]; at 33.0 µM,14%
same,growth inhibition,[9]; [16],71% (active)
same,growth inhibition,[9]; at 50.0 µM,72.7% (active)
same,growth inhibition,[9]; at 100.0 µM,16%
same,growth inhibition,[10]; at 1.2 µM,-13%
same,growth inhibition,[10]; at 3.7 µM,-11%
same,growth inhibition,[10]; at 11.0 µM,-9%
same,growth inhibition,[10]; at 33.0 µM,-9%
same,growth inhibition,[10]; at 100.0 µM,-1%
same,growth inhibition,[11]; at 1.2 µM,-4%
same,growth inhibition,[11]; at 3.7 µM,4%
same,growth inhibition,[11]; at 11.0 µM,7%
same,growth inhibition,[11]; at 33.0 µM,10%
same,growth inhibition,[11]; at 100.0 µM,23%
same,growth inhibition,[12]; at 1.2 µM,-3%
same,growth inhibition,[12]; at 3.7 µM,7%
same,growth inhibition,[12]; at 11.0 µM,6%
same,growth inhibition,[12]; at 33.0 µM,16%
same,growth inhibition,[12]; at 100.0 µM,33%
same,growth inhibition,[13]; [15],45%
same,growth inhibition,[13]; [16],87% (active)
same,growth inhibition,[13]; at 50.0 µM,80.7% (active)
same,growth inhibition,[14]; at 1.2 µM,-1%
same,growth inhibition,[14]; at 3.7 µM,1%
same,growth inhibition,[14]; at 11.0 µM,-2%
same,growth inhibition,[14]; at 33.0 µM,2%
same,growth inhibition,[14]; at 100.0 µM,13%
CC(C)(C(=O)NN)c1ccccc1,growth inhibition,[1]; at 1.2 µM,2%
same,growth inhibition,[1]; at 3.7 µM,9%
same,growth inhibition,[1]; at 11.0 µM,34%
same,growth inhibition,[1]; at 33.0 µM,52%
same,growth inhibition,[1]; at 100.0 µM,78% (active)
same,growth inhibition,[2]; at 1.2 µM,4%
same,growth inhibition,[2]; at 3.7 µM,25%
same,growth inhibition,[2]; at 11.0 µM,52%
same,growth inhibition,[2]; at 33.0 µM,68%
same,growth inhibition,[2]; at 100.0 µM,85% (active)
same,growth inhibition,[3]; at 1.2 µM,4%
same,growth inhibition,[3]; at 3.7 µM,10%
same,growth inhibition,[3]; at 11.0 µM,22%
same,growth inhibition,[3]; at 33.0 µM,54%
same,growth inhibition,[3]; at 100.0 µM,90% (active)
same,growth inhibition,[4]; at 1.2 µM,3%
same,growth inhibition,[4]; at 3.7 µM,5%
same,growth inhibition,[4]; [15],14%
same,growth inhibition,[4]; at 11.0 µM,22%
same,growth inhibition,[4]; at 33.0 µM,40%
same,growth inhibition,[4]; [16],99% (active)
same,growth inhibition,[4]; at 50.0 µM,52.9%
same,growth inhibition,[4]; at 100.0 µM,82% (active)
same,growth inhibition,[5]; at 1.2 µM,0%
same,growth inhibition,[5]; at 3.7 µM,1%
same,growth inhibition,[5]; [15],11%
same,growth inhibition,[5]; at 11.0 µM,24%
same,growth inhibition,[5]; at 33.0 µM,53%
same,growth inhibition,[5]; [16],95% (active)
same,growth inhibition,[5]; at 50.0 µM,9.5%
